# In ChEMBL document CHEMBL2218924, “A broad activity screen in support of a chemogenomic map for kinase signalling research and drug discovery” (Biochem J, 2013):
# Target: Macrophage colony-stimulating factor 1 receptor (Homo sapiens) (UniProt P07333)
# Settings: at 1 µM
# Chain of Macrophage colony-stimulating factor 1 receptor (Homo sapiens) (P07333 whole entry): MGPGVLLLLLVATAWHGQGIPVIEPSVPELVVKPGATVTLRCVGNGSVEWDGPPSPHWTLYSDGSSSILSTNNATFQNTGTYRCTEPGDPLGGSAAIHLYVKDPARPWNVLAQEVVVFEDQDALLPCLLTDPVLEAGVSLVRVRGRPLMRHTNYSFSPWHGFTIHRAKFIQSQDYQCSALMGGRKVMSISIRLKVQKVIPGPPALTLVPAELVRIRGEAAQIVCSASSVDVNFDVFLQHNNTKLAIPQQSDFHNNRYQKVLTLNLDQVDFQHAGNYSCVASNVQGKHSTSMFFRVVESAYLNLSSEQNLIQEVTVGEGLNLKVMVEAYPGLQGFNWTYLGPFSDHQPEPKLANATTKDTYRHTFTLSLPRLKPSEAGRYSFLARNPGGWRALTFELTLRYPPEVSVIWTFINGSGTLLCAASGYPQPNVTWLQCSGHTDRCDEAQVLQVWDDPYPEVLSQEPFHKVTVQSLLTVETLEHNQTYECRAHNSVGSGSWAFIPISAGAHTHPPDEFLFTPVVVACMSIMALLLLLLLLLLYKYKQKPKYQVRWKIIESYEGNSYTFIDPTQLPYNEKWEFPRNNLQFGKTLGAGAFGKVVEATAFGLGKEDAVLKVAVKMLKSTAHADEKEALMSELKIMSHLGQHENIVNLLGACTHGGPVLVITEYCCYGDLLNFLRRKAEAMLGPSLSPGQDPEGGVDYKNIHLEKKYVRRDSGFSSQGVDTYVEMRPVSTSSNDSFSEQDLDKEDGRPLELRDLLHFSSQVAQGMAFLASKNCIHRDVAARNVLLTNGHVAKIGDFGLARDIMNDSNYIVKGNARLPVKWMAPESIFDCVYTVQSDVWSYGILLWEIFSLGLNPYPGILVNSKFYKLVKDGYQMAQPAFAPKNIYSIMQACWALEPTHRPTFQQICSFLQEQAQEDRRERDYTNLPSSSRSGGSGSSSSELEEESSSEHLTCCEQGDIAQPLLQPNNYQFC
row,Compound,residual activity [%]
1,CC(C)(C)n1nc(Cc2cccc3ccccc23)c2c(N)ncnc21,59
2,O=C(Nc1nc2ccccc2n1CCN1CCOCC1)c1cccc([N+](=O)[O-])c1,8
3,COc1ccc2c(c1)c(C1=C(c3c[nH]c4ccccc34)C(=O)NC1=O)cn2CCCN(C)C,59
4,Oc1cccc(-c2nc(N3CCOCC3)c3oc4ncccc4c3n2)c1,78

# Target: Macrophage colony-stimulating factor 1 receptor (Homo sapiens) (UniProt P07333)
# Settings: at 10 µM
row,Compound,residual activity [%]
1,NC(=O)c1ccc(-c2nc(-c3ccc4c(c3)OCCO4)c(-c3ccccn3)[nH]2)cc1,64
2,COc1cc2ncnc(Nc3cccc(Cl)c3)c2cc1OC,38
3,O=C1NC(=O)C(c2cn(CCCn3ccnc3)c3ccccc23)=C1Nc1ccccc1,40
4,Fc1ccc(-c2nc3n(c2-c2ccncc2)CCS3)cc1,84
5,COc1ccc(Cl)cc1NC(=O)Nc1cc(C)nc2ccccc12,73
6,O=c1c(-c2ccc(F)cc2)c(-c2ccncc2)[nH]n1-c1ccc(Cl)cc1,61
7,O=C1Nc2ccccc2/C1=C\c1c(Cl)[nH]c2ccccc12,27
8,NC(=O)c1cccc(-c2cc(Nc3ccc(OC(F)(F)F)cc3)ncn2)c1,73
9,CC(C)N(CCC(=O)c1ccc2ccccc2c1)Cc1ccccc1,125
10,Nc1ncnc2c1cnn2-c1ccccc1,67
11,CC(C)[C@H](CO)Nc1nc(Nc2cc(N)cc(Cl)c2)c2ncn(C(C)C)c2n1,21
12,CCN1/C(=C/C(C)=O)Sc2ccc(OC)cc21,66
13,N#Cc1c(NC(=O)c2cccc3ccccc23)sc2c1CCCC2,74
14,N#C/C(=C1/Nc2ccccc2S1)c1ccnc(NCCc2cccnc2)n1,31
15,O=C(Nc1ccc(Cl)cc1)c1ccccc1NCc1ccncc1,0
16,CCCCc1c(-c2ccc(O)cc2)[nH]c2nccnc12,6
17,N#C/C(=C\c1ccc(O)c(O)c1)C(=O)NCc1ccccc1,81
18,COc1cc2c(cc1OC)-c1n[nH]c(Nc3cccc(F)c3)c1C2,0
19,O=C(c1ccccc1)c1ccc(N2CCOCC2)cc1O,55
20,CC(C)(C)c1nc2c3ccc(F)cc3c3c(=O)[nH]ccc3c2[nH]1,18
21,O=c1cc(N2CCOCC2)oc2c(-c3ccccc3)cccc12,62
22,CCOc1nc(NC(=O)Cc2cc(OC)ccc2OC)cc(N)c1C#N,53
23,NCCNc1ncc(C(N)=O)c(Nc2cccc(C(F)(F)F)c2)n1,4
24,CC(C)(C)n1nc(Cc2cccc3ccccc23)c2c(N)ncnc21,6
25,CSc1nc(-c2ccc(F)cc2)c(-c2ccnc(NC(C)c3ccccc3)c2)[nH]1 (configuration not stated),41
26,O=C(Nc1nc2ccccc2n1CCN1CCOCC1)c1cccc([N+](=O)[O-])c1,5
27,COc1ccc2c(c1)c(C1=C(c3c[nH]c4ccccc34)C(=O)NC1=O)cn2CCCN(C)C,36
28,Oc1cccc(-c2nc(N3CCOCC3)c3oc4ncccc4c3n2)c1,80
